Compound activity (PubChem)
GALK inhibitor: galactokinase (human) inhibition | hit rate 0.007% among 270,000 | AID 1868 | Purified GALK, Kinase-Glo residual ATP luminescence | P51570 | Potency, µM (titrated, usually from 57.5 µM), without a hit: top-dose activity change, negative = inhibition, usual class: inhibitors; further: potency means the concentration at half of the fitted maximal effect
Target sequence (P51570 whole entry, looked up): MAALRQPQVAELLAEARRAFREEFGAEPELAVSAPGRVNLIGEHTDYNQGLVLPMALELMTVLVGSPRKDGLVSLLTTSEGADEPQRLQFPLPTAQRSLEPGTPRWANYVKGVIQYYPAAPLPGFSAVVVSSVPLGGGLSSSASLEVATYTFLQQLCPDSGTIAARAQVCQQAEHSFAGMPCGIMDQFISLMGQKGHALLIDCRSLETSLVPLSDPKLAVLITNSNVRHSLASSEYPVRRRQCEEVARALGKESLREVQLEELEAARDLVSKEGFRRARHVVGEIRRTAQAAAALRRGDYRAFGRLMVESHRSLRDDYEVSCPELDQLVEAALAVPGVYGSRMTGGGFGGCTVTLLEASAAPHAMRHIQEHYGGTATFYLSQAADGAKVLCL
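Compounds were pin-transferred into ATP buffer (35 uM final), then GALK plus galactose (5 nM, 100 uM final) was added. After 1 h at room temperature, Kinase-Glo Plus was added and luminescence read after 10 min.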
TrxR1 inh: blocks rat thioredoxin reductase 1; O89049; Potency, µM (doses to about 114 µM), for inactives: top-dose activity change, negative = inhibition, hits mostly inhibitors; recombinant rTrxR1, NADPH fluorescence consumption, selenite substrate; hit rate 1% among 390,000; further: potency means the concentration at half of the fitted maximal effect; nearly all actives have a fitted effect of over 65% in size
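Rat TrxR1 (90 nM in the dispensed reagent) was pre-reduced with 400 uM NADPH for 5 min at room temperature, then incubated with compound for 15 min. After 400 uM selenite was added, NADPH fluorescence (Ex 340/Em 450 nm) was followed for 8 min.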
Integrin act MD: integrin-mediated muscular dystrophy alleviation activation; alpha7betagal myoblasts, beta-gal FDG fluorescence, 48 h; Potency, µM (series often up to 38.3 µM), for the others: at the top dose activation, most hits filed as activators; AID 624291; hit rate 0.064% among 350,000;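 further: potency means the concentration at half of the fitted maximal effect; 100% = response of the positive control SU9516; nearly all actives have a fitted effect of over 60% in size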
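Alpha7betagal+/- myoblasts (passage 13) were plated 16-24 hr, then exposed to compounds (1:260 dilution of DMSO stock) for 48 hours at 37C. After MPER lysis, β-galactosidase reporter activity was read as FDG fluorescence (ex 480/em 540) after 30 minutes.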
PI4K2A block: blocks human PI4K2A kinase activity; Q9BTU6; purified PI4K2A, ADP-Glo luminescence, 1 h; hits give low values; activity change, negative = inhibition, % at 76.9 µM; hit rate 0.13% among 420,000; AID 1346378; in the data active means activity change below about -50%; inconclusive means mostly about -30% to -49%;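 further: -100% = wells without enzyme as full effect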
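In this quantitative HTS, ADP production by PI4K2A was quantified luminescently after 1 h at ambient temperature; 100 microM adenosine served as plate-quality control.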
LDHA block: inhibitors of human lactate dehydrogenase A. P00338. purified LDHA, NADH/diaphorase-resazurin fluorescence; hits give low values. activity change, % (values are at about 110 or 230 µM). hit rate 0.15% among 480,000. AID 1347041; in the data active means activity change below about -30%; inconclusive means mostly about -25% to -30%;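 further: plate controls were DMSO wells for no effect and wells without enzyme for full effect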
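Resorufin fluorescence (ex540/em590), read at 0 and 20 min after diaphorase/resazurin addition, reports the NADH left after a 5 min room-temperature reaction of 2 nM human LDH5 with 0.06 mM NADH and 0.2 mM pyruvate.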
TrxR1 substrate: is turned over as a substrate by rat TrxR1. AID 588456. hit rate 0.01% among 390,000. purified TrxR1 substrate turnover, NADPH consumption readout. Potency, µM (doses to about 114 µM), inactives show at the highest dose activity change, negative = substrate turnover; further: potency means the concentration at half of the fitted maximal effect; nearly all actives have a fitted effect of over 50% in size
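Rat TrxR1, dispensed at 90 nM, was prereduced with 400 uM NADPH (final) for 5 min at ~22 deg C, then incubated with compound 15 min before 400 uM selenite. A first-read NADPH fluorescence drop versus no-compound background flagged substrates.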
* marks the source's active call; other numbers are inactive results; ? = inconclusive; . = no result given; ! = repeats disagree; [ ] = another dose, or the depositor's remark. A selection: hits, their analogues and other compounds. The true share with any hit is near 1.1%. Unless noted, the call rests on the fitted dose curve; in most records, active means well fitted curve in the direction sought with a large enough effect; inconclusive means small, poorly fitted or top-dose-only effect, or another doubt; inactive means no such curve, though single readings can be large; an effect the other way counts as inactive or inconclusive. Unless noted, on the % scale 0 is the no-effect control and ±100 the full control effect.

SMILES	GALK inhibitor	TrxR1 inh	Integrin act MD	PI4K2A block	LDHA block	TrxR1 substrate
COc1c(C=C2C(=O)NC(=O)NC2=O)c(CCN(C)C(=O)c2ccccc2)cc2c1OCO2	.	17.8µM*	12.9%	-16.2	0.8	-0.6%
O=C1NC(=S)NC(=O)C1C/C=C/c1ccccc1	-2.9%	50.1µM*	4.8%	-2.0	1.5	-6.0%
O=C(Nc1nccs1)C(Cl)(Cl)Cl	-2.2%	18.2%[57.1 µM]	0.0%	-7.0	-8.3	8.8%[57.1 µM]
c1ccc(CCNCC2CCCCC2)cc1	.	.	.	.	-3.1	.
CCOc1ccc(N2C(=O)CC(=O)NC2=O)cc1	5.2%	-4.5%[57.1 µM]	-10.2%	-8.2	-5.8	2.0%[57.1 µM]
CN(C)[C@@H]1C(=O)C(C(N)=O)=C(O)[C@@]2(O)C(=O)C3=C(O)c4c(O)cccc4[C@@](C)(O)[C@H]3[C@H](O)[C@@H]12	-0.4%	35.5µM*!	.	-62.9*!	-13.9	0.9%
CCOC(=O)c1cc(CC)sc1/N=C/C1C(=O)NC(=S)NC1=O	9.0%	8.91µM*	10.5%	-10.1	-3.4	-0.6%
NCC(=O)c1ccc2ccccc2c1	.	18.2%[0.0914 µM]	.	.	0.3	47.9%
COC(=O)Cn1cc(C=C2C(=O)NC(=O)NC2=O)c2ccccc21	-1.4%	?	2.8%	?	-4.5	-2.3%
C/C(=N\Nc1cccc2ccccc12)c1c(O)n(Cc2ccccc2)c(=O)[nH]c1=O	0.3%	44.7µM*	-28.6%	-6.7	29.3	2.8%
COc1cc(/C=C/[N+](=O)[O-])ccc1O	.	3.16µM*	-36.8%	-9.5	6.2	-8.2%
O=C(CCl)NN=C(c1ccccc1)c1ccccc1	15.2%	14.1µM*	-31.5%	-4.5	-1.1	6.8%[57.1 µM]
N#CC(C#N)=NNc1ccc([N+](=O)[O-])cc1	.	22.4µM*	-24.6%	-4.6	-2.3	?
COc1ccc(-c2cc3ccc(OC(=O)N(C)C)cc3oc2=O)cc1	.	.	.	.	-0.6	.
CCOC(=O)C1=C(N)Oc2c(c(=O)oc3ccccc23)C12C(=O)Nc1ccc(Cl)cc12 (configuration not stated)	.	.	.	.	16.2	.
CCCNC(=O)c1cn(Cc2ccccc2)c2ccccc12	.	.	.	.	16.6	.
O=C(CCl)Nc1nccs1	.	12.6µM*	-56.9%	6.0	-2.7	0.2%
O=C(c1ccco1)N1CCN(C(=O)c2ccc(COc3ccc(Cl)cc3Cl)o2)CC1	.	7.08µM*	-38.4%	-0.7	2.4	-3.0%[57.1 µM]
CCN1C(=O)C(=C/C=C/c2ccco2)C(=O)N(CC)C1=S	0.3%	4.47µM*	-5.9%	-17.4	12.2	-0.8%
CC(C)N1C(=O)/C(=C/C=C/c2ccco2)C(=O)N(Cc2ccco2)C1=O	-0.5%	-66.3%	-19.8%	-58.8*	1.5	-14.6%
CCOc1ccccc1N1C(=O)CC(=O)NC1=O	6.9%	-13.3%	?	0.9	-30.4*	-1.6%
NCC(=O)c1ccc(Cl)c(Cl)c1	.	18.7%	.	.	-31.3*	3.2%
C/C(=N\NC(=O)c1ccccc1)c1c(O)n(Cc2ccccc2)c(=O)[nH]c1=O	.	3.7%[57.1 µM]	-14.0%	0.3	-2.0	-1.8%[57.1 µM]
O=C(O)COc1ccc(Cl)cc1Cl	.	8.9%	12.2%	-3.6	-0.6	0.7%
NNCc1cccnc1	.	.	.	.	1.1	.
SMILES	GALK inhibitor	TrxR1 inh	Integrin act MD	PI4K2A block	LDHA block	TrxR1 substrate
C[N+](C)(C)CC1CCCC(C[N+](C)(C)C)C1=O (configuration not stated)	.	?	-56.9%	3.6	-41.0*	-4.5%
COc1ccc(N2C(=O)CS(=O)C(c3ccccc3)C2=O)cc1 (configuration not stated)	7.4%	50.1µM*	-33.7%	-10.4	-0.3	2.7%
Cc1ccc(NC(=O)c2cn(C)c3ccccc23)cc1	.	.	.	.	3.9	.
C#CCOc1cccc(C2SCC(=O)Nc3c2c(C)nn3-c2ncnc3nc[nH]c23)c1 (configuration not stated)	.	.	.	.	7.2	.
Cc1nn(Cc2ccccc2)c(C)c1C=C1C(=O)NC(=O)NC1=O	-0.1%	35.5µM*	10.6%	?	-1.4	-11.6%
O=C1NC(=S)NC(=O)C1Cc1ccccc1	.	11.6%[11.4 µM]	?	3.9	-6.9	9.8%[57.1 µM]
C[N+](C)(C)CC1CCCc2ccccc2C1=O (configuration not stated)	.	70.8µM*	-54.0%	19.1	?	-2.9%
